# Source: PubChem BioAssay
# PAFAH1B3 inh = inhibitors of human PAFAH1B3; Q15102; recombinant PAFAH1B3, FP-rhodamine probe, fluorescence polarization; inhibition, % at 3.39 µM; actives 0.28% (n = 340,000); AID 492972;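 active = inhibition above the screen-wide average of all tested compounds plus 3 SD, cut at about 25% in these data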;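 note: 0% = enzyme with DMSO only and 100% = wells lacking PAFAH1B3 protein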
# Fam108B counter = blocks mouse Fam108B hydrolase in RBBP9 counter-screen | actives 0.33% (n = 300,000) | AID 1947 | inhibition, % at 9.51 µM | recombinant Fam108B, FP-Rh probe fluorescence polarization;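 active = inhibition above the screen mean inhibition plus 3 SD, computed separately per campaign, cut at about 18% in these data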;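 note: inhibitors lower polarization as less probe binds the enzyme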
# PME-1 primary = blocks human protein phosphatase methylesterase 1; Q9Y570; recombinant PME-1, FP-Rh probe fluorescence polarization; inhibition, % at 5.9 µM; actives 0.53% (n = 320,000); AID 2130;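 active = inhibition above the campaign mean of all compounds plus 3 SD, cut at about 26% in these data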;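 note: competitive labeling of PME-1 active site by serine hydrolase directed probe; 0% = PME-1 with DMSO and 100% = wells lacking PME-1 enzyme; inhibitors block probe labeling so polarization falls and inhibition rises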
# pPAFAH inh = pPAFAH (human) enzyme inhibition; Q13093; recombinant pPAFAH, FP-rhodamine probe fluorescence polarization; inhibition, % at 3.39 µM; actives 1.5% (n = 330,000); AID 463082;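 active = inhibition above the mean inhibition across the screen plus 3 SD, cut at about 25% in these data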;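 note: inhibitors block binding of the rhodamine activity-based probe so polarization drops; 0% = enzyme with DMSO and 100% = wells lacking pPAFAH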
# Target sequence (Q13093 whole entry, looked up): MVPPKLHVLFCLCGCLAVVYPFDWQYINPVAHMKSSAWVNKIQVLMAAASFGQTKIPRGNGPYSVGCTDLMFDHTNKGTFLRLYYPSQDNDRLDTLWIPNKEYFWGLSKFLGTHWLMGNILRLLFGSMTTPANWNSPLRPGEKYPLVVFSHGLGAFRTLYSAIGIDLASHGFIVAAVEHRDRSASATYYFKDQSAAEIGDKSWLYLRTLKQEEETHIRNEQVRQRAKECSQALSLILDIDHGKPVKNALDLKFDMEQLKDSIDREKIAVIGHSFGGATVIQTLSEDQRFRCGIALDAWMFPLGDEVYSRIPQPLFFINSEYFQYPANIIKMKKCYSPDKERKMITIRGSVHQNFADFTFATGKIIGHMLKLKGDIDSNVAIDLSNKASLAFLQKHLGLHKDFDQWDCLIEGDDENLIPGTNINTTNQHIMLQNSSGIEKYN
# PAFAH2 FP inh = inhibitors of human PAFAH2. AID 492956. recombinant PAFAH2, FP-rhodamine activity probe, fluorescence polarization. actives 0.99% (n = 340,000). inhibition, % at 3.39 µM. Q99487;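 active = inhibition above the mean over all tested compounds plus 3 SD, cut at about 30% in these data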;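 note: inhibitors block probe labeling of enzyme so polarization drops; 0% = enzyme with DMSO and 100% = wells lacking PAFAH2 protein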
# PAFAH1B2 FP inh = blocks human PAF acetylhydrolase 1b catalytic subunit 2; P68402; recombinant PAFAH1B2, FP-rhodamine activity probe, fluorescence polarization; inhibition, % at 3.39 µM; actives 1.2% (n = 340,000);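 active = inhibition above the mean of all tested compounds plus 3 SD, cut at about 24% in these data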;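 note: 0% = enzyme with DMSO and 100% = wells lacking PAFAH1B2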
# Target sequence (P68402 whole entry, looked up): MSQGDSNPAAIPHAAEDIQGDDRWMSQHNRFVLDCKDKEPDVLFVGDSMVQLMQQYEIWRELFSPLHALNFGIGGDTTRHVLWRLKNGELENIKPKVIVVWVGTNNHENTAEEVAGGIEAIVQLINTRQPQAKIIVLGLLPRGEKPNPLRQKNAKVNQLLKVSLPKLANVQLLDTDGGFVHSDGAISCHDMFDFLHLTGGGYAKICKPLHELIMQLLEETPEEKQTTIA
# The depositor's hits bear a star; · = no result given. An excerpt weighted towards active compounds, which were near 2.9% of everything screened.
SMILES,PAFAH1B3 inh,Fam108B counter,PME-1 primary,pPAFAH inh,PAFAH2 FP inh,PAFAH1B2 FP inh
O=C(COC(=O)C12CC3CC(CC(O)(C3)C1)C2)NC(=O)NCc1ccco1,0.9,-1.8,-4.2,3.4,-0.8,-1.2
O=[N+]([O-])c1cccc(/C=N/Nc2nc(NCc3ccccc3)nc(N3CCOCC3)n2)c1O,10.6,0.9,1.5,25.2*,-0.1,5.6
C/C(=N\Nc1ccc(Cl)c(C(=O)O)c1)c1ccc[nH]1,17.2,6.7,-7.0,32.5*,12.8,4.2
COC(=O)c1ccc(NC(=O)c2cccc(C)c2[N+](=O)[O-])cc1,9.9,0.8,1.0,2.3,-2.9,-7.7
COC(=O)[C@]1(C)N[C@H](c2ccc(-c3ccc(Cl)c(Cl)c3)c(OC)c2)[C@@H]2C(=O)N(C)C(=O)[C@@H]21,0.7,1.1,-4.8,29.6*,0.4,1.1
CCOc1ccc(NC(C(=O)Nc2cccc(C(C)=O)c2)c2ccccc2)cc1 (stereo not given),-1.0,6.0,32.0*,4.8,-9.1,2.1
Clc1ccc2nc(-c3ccccn3)c(Nc3ccc4c(c3)OCO4)n2c1,10.6,2.5,5.6,27.3*,-1.6,-2.5
Cc1ccc(S(=O)(=O)CCC(=O)OCC(=O)N2c3ccccc3NC(=O)C2(C)C)cc1,0.0,1.5,-0.4,7.7,7.6,29.9*
O=C(O)c1ccccc1C(=O)NCCc1c(C(=O)O)[nH]c2ccc(Cl)cc12,7.4,0.9,-2.2,3.0,5.5,33.4*
CN1CCN(S(=O)(=O)c2ccc(Sc3nnc(-c4cccs4)n3-c3ccccc3)nc2)CC1,0.0,-0.1,8.2,3.9,-0.7,33.2*
O=C(CCCn1c(SCC(=O)NC2CCCCC2)nc2ccccc2c1=O)NCC1CCCO1 (stereo not given),11.3,-1.2,-6.0,5.4,-10.7,3.2
CCOc1c(C)cnc2c1c(=O)n(Cc1ccccc1F)c(=O)n2C,0.0,-2.3,-1.6,-8.5,2.0,-0.3
Cc1ccccc1N=C1C(=O)Nc2ccccc21,3.2,·,·,·,-5.6,3.1
O=C(Nc1ccncc1)C1CCN(S(=O)(=O)c2ccc(Cl)c(C(F)(F)F)c2)CC1,3.4,·,1.1,-2.1,-4.3,-4.6
CC1CCN(S(=O)(=O)c2ccc(NC(=O)C3CC3)cc2)CC1,0.5,-1.4,1.7,5.0,-5.0,25.3*
CC1CC(C)CN(C(=O)Cc2c(C(=O)O)[nH]c3ccc(Cl)cc23)C1 (stereo not given),1.1,2.0,-0.9,-1.0,4.1,81.0*
O=C(c1nnc(Cc2ccc(Cl)cc2)o1)N1CCc2ccccc2C1,-1.6,2.1,5.3,29.8*,3.9,2.5
Cc1nc2ccccn2c1-c1ccnn1S(=O)(=O)c1ccc(F)cc1,-2.7,0.7,5.4,3.4,12.1,31.0*
O=C(CCc1ccccc1)Nc1nc2nc(-c3ccccc3)cc(=O)n2[nH]1,12.2,1.4,-5.1,-3.6,5.2,26.7*
O=C(COC(=O)c1ccc([N+](=O)[O-])s1)NC(=O)NCc1ccccc1,30.3*,7.3,8.7,14.1,40.3*,8.5
CC(C)c1ccc(-c2nc(N3CCOCC3)[nH]c(=O)c2C#N)cc1,7.2,-5.8,-6.2,4.0,-0.3,32.5*
O=C(N/N=C/c1c[nH]c2ccccc12)c1cc(-c2ccc3ccccc3c2)n[nH]1,1.2,10.6,29.0*,-1.7,-27.7,12.9
CCOC(=O)C1C(C(=O)OCC)C1(c1ccccc1)c1ccccc1 (stereo not given),8.3,2.7,-1.8,2.5,-5.5,28.9*
O=C(Cn1c2[n+](c3ccccc31)CC(O)CS2)c1ccccc1 (stereo not given),1.7,0.3,8.7,1.6,-15.8,0.7
COC(=O)c1cc(-c2cccs2)nn1-c1ccccc1,-1.5,0.2,3.5,5.0,-0.7,4.9
SMILES,PAFAH1B3 inh,Fam108B counter,PME-1 primary,pPAFAH inh,PAFAH2 FP inh,PAFAH1B2 FP inh
Cc1ccc(CCNS(=O)(=O)c2ccc3c(c2)C(C)(C)C(=O)N3C)cc1,0.5,2.6,4.0,25.2*,-9.0,11.2
Cc1ccc(C(=O)NC(C(=O)OCc2cn3cc(Cl)ccc3n2)C(C)C)cc1 (stereo not given),6.6,·,4.9,5.3,-3.0,6.7
CCCCCn1c(=O)[nH]c2cc(C(=O)NCCc3ccc(OC)c(OC)c3)ccc2c1=O,-1.4,-0.9,1.2,1.9,-8.8,-1.2
O=C(N1CCOCC1)N1CCN(S(=O)(=O)c2ccc(Cl)cc2)CC1,10.2,-4.1,-0.4,2.8,4.0,24.9*
CCOc1cc(-c2cc(-c3ccc(C)cc3)nc(N)c2C#N)ccc1O,1.8,6.6,-10.3,10.3,-8.8,2.5
O=S(=O)(O)c1ccc(O)c2cc(Nc3ccccc3)ccc12,76.2*,·,·,·,89.2*,57.6*
COC1=C/C(=C/c2c(N)n3nc(-c4ccc(C)cc4)sc3nc2=O)C=CC1=O,18.0,·,·,·,13.0,27.5*
O=C(CSc1nc2ccccc2c(=O)n1CC1CCCO1)NCC1CCCO1 (stereo not given),8.6,-3.5,-2.8,-3.8,8.4,7.5
OCC[C@H]1C[C@H](O)[C@@H](O)[C@]2(OCCc3ccccc32)O1,6.7,-0.9,-1.7,25.6*,7.5,-0.4
CCN(CC)S(=O)(=O)c1ccc(O)c(C(=O)OCC(=O)N2CCCC2)c1,2.6,0.6,-1.1,4.9,2.2,1.7
COc1cc([N+](=O)[O-])cc(/C=N/NC(=O)c2cc(C)nc3ccccc23)c1O,15.8,5.8,2.0,14.5,-9.1,-0.8
O=C1NC(=S)N/C1=C/c1cccn1-c1ccc([N+](=O)[O-])cc1,4.8,-0.5,1.7,32.1*,1.4,8.8
CCC(=O)c1ccc(OCC(=O)OCC(=O)NCc2cccs2)cc1,11.1,1.4,-0.2,5.7,-4.1,-0.3
O=S(=O)(Nc1ccccc1N1CCCCC1)c1ccc(F)cc1F,3.6,3.2,2.1,0.5,2.8,14.1
COCCNC(=O)C(c1ccc(C)cc1)N(Cc1cccs1)C(=O)CCC(=O)Nc1ccccn1 (stereo not given),1.9,-4.8,-1.4,2.9,-4.9,7.5
O=C(Cn1ccccc1=O)NCc1ccc(F)cc1,-8.2,-0.2,-0.1,33.3*,-1.4,2.0
CCOc1cc(CNc2ccc(N(C)C)cc2)cc(Br)c1OCC(=O)NC(C)(C)C,7.0,2.7,8.7,34.3*,9.9,5.5
CC(C)(C)c1ccc(S(=O)(=O)N2CCN(c3ncccn3)CC2)cc1,0.4,1.3,2.2,2.1,-2.1,-1.0
